# Shown are actives, neighbours in structure and some others; about 2% of the full set was active somewhere.
# Platelet DG rel: inhibitors of platelet dense granule secretion, primary screen, cell-based, MLPCN, human platelets; human platelet-rich plasma, SFLLRN dense granule ATP release, luminescence; inhibition, %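 (compounds screened at 7.5 µM in platelet-rich plasma)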; 300,000 tested, 0.22% active;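 active = mean replicate score, as percent of positive control, at or above 50; inconclusive = mean below 50 but at least one replicate at or above 50; inactive = mean and every replicate below 50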
# SKKanGAS inh: S. pyogenes SKKanGAS growth inhibitors in kanamycin, primary screen, streptokinase expression inhibitor project, SKKanGAS strain, BacTiter-Glo luminescence | 6 h | 300,000 tested, 1.3% active | inhibition, % at 7.5 µM | AID 1662, 2009;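 active = mean replicate score, as percent of positive control median, at least 50; inconclusive = mean below 50 but one replicate at or above 50; inactive = mean and every replicate below 50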;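 note: strain carries kanamycin resistance gene driven by streptokinase promoter and grows in 40 µg/ml kanamycin; loss of luminescence reflects streptokinase promoter inhibition or plain growth inhibition; 0% = median of DMSO wells and 100% = positive control at its reference dose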
# PolyA inhibitor: polyadenylation inhibitors in yeast reporter cells, primary screen, luminescence, S. cerevisiae; S. cerevisiae SKY197-pL101 polyadenylation reporter, beta-gal luminescence; efflux-impaired pdr1/pdr3 knockout yeast; score 100 = 6 SD above DMSO; AID 1875, 2009; 300,000 tested, 0.02% active; activity score, % at 12 µM;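 active = lowest replicate activity score at least 50, where 100 means six control SD above control mean; inconclusive = lowest score under 50 but half or more replicates reach 50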;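 note: yeast exposed to compound for 9 h at 30 °C; higher score means more reporter readthrough which indicates perturbed polyadenylation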
# Calb FLC: C. albicans growth inhibition with fluconazole, primary screen, CaCi-2 strain, Alamar Blue fluorescence. C. albicans CaCi-2 (fluconazole-resistant clinical isolate) + fluconazole, 48 h. growth inhibition, % (test concentration not listed). 300,000 tested, 0.57% active;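 active = growth inhibition above about 58% in most replicates, limit read from the data, passing the limit was not always enough; inconclusive = exactly half the replicates above a set limit; inactive = most replicates below a set limit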;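 note: all wells also contain fluconazole at 8 µg/ml as a sub-toxic cotreatment; 0% = median of DMSO wells and 100% = median of geldanamycin control wells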
# Yeast superoxide: reduction of superoxide in aged yeast, primary screen, HTS; S. cerevisiae aged cells, superoxide DHE fluorescence; active compounds read low; superoxide response (% of plate mean), % at 10 µM; 330,000 tested, 0.18% active; AID 2690, 2010;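 active = superoxide response under a set limit, about three screen SD below normal, cut at about 65% in these data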;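 note: yeast aged for seven days with compound at 30 °C before DHE staining; 100% = average MFI of all compound-treated wells on the plate with controls excluded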
# * marks the source's active call; other numbers are inactive results; u = inconclusive; x = no result shown.
SMILES,Platelet DG rel,SKKanGAS inh,PolyA inhibitor,Calb FLC,Yeast superoxide
O=C(Nc1ccc(OC(F)(F)F)cc1)C1CCCN(S(=O)(=O)c2cnc[nH]2)C1 (stereo unspecified),-3.9,99.1*,-0.4,-1.1,94.6
Cc1ccc(OCC(=O)OCC(=O)N2c3ccccc3CC2C)cc1C (stereo unspecified),x,x,x,x,87.2
Cc1ccc(N(C(=O)c2csnn2)C(C(=O)NC2CCCCC2)c2cccnc2)cc1 (stereo unspecified),-15.0,-2.8,-1.6,-4.7,102.9
Cc1[nH]n(-c2ccccc2)c(=O)c1/C=N/NC(=O)c1ccccc1F,9.6,90.3*,29.4,-25.9,107.7
CSc1cccc(NS(=O)(=O)c2ccc(F)cc2)c1,4.5,-1.4,-20.8,-6.0,87.1
CCCCN(CCCC)c1nc(-c2ccncc2)nc2ccccc12,-1.3,97.0*,-3.8,20.4,65.4*
Cc1ccc(CN(C(=O)COc2cccc(C)c2C)C2CCS(=O)(=O)C2)o1 (stereo unspecified),25.4,-1.8,-7.3,2.5,103.5
O=C1COc2ccc(C(=O)COC(=O)CNC(=O)C3CCCCC3)cc2N1,-10.6,-2.9,-22.5,-10.6,96.4
CS(=O)(=O)N(CC(=O)N/N=C/c1cccc2c1OCCO2)c1ccccc1Br,14.6,3.7,0.5,-1.0,94.8
COc1ccc(Cn2c(SCc3cc(C)ccc3C)nc3cc(OC)c(OC)cc3c2=N)cc1,3.2,109.2*,-4.0,-7.3,103.2
Nc1cccc(Oc2ccc3c(c2)C(=O)N(CC2CCCO2)C3=O)c1 (stereo unspecified),x,-3.0,6.9,21.7,73.8
O=C(Nc1nc(-c2nc3ccccc3s2)cs1)C1COc2ccccc2O1 (stereo unspecified),0.1,75.8*,1.8,2.0,103.9
CN(C)c1cccc(C(=O)N2CCCC(CCC(=O)NCc3ccccc3F)C2)c1 (stereo unspecified),-3.3,0.8,-8.6,11.6,90.1
NC(=O)C1(N2CCCCC2)CCN(C(=O)Nc2ccccc2C(F)(F)F)CC1,53.5*,-1.7,-2.0,-1.3,89.7
COc1cccc(/C=N/Nc2ccc(C(=O)O)cc2)c1O,95.3*,26.9,18.1,10.6,95.4
Cc1cc(NC(=O)c2ccc3c(c2)OCO3)ccc1NC(=O)c1ccco1,74.9*,13.8,0.4,-3.4,113.2
O=C(Cc1ccccc1[N+](=O)[O-])NCCCc1ccccc1,1.6,5.9,-7.1,3.3,104.6
Cc1ccc(C(=O)NCCCc2ccccc2)s1,-9.6,-0.3,9.1,-3.6,99.0
COc1ccc(/C=N/NC(=O)c2ccccc2O)cc1Cn1cc([N+](=O)[O-])cn1,-2.6,-1.1,u,-2.3,95.0
O=C(CC1C(=O)NCCN1C(=O)Nc1ccc(F)cc1F)Nc1cc(Cl)ccc1Cl (stereo unspecified),9.0,0.6,8.6,0.1,111.8
COc1ccc(N2CC(C(=O)Nc3ccncc3)CC2=O)cc1 (stereo unspecified),4.6,-14.8,-6.4,-0.5,101.1
CCO[C@@H]1OC(C(=O)N2CCOCC2)=C[C@H](c2coc3ccccc3c2=O)[C@H]1CCCO,6.2,0.3,6.8,1.5,87.3
COc1ccc(-c2cc3c(nn2)-c2ccccc2C3=O)cc1,55.5*,2.3,-24.1,-41.9,176.9
O=C(Nc1nnc(SCC(=O)N2CCCCC2)s1)c1c(F)cccc1F,2.8,9.7,-1.1,5.3,128.4
C/C(=N\Nc1cc(N2CCCCC2)nc(C)n1)c1ccc(Br)cc1,-2.2,81.7*,6.3,-0.3,97.0
SMILES,Platelet DG rel,SKKanGAS inh,PolyA inhibitor,Calb FLC,Yeast superoxide
COP(=O)(OC)c1nc(-c2ccc(C)cc2)oc1N1CCCCC1,3.2,3.2,11.7,-7.6,103.4
COCc1cc(CN2CCN(C)CC2)c(O)c2ncccc12,-0.2,8.8,-20.7,107.5*,95.3
CC(C)CC(NC(=O)C(CO)NC(=O)C1CCC(=O)N1)C(N)=O (stereo unspecified),-8.2,-2.2,15.7,-19.1,101.8
O=C(Nc1nc(-c2ccc(-c3ccccc3)cc2)cs1)C1CCCO1 (stereo unspecified),4.2,63.9*,-9.3,-0.4,96.2
CCN(CC)Cc1c(O)ccc2c(=O)c(-c3ccc(Cl)cc3)coc12,-3.2,-4.4,3.9,8.8,103.7
CCOc1ccc(/C=N/NC(=O)c2[nH]ncc2Br)c(O)c1,83.6*,-8.1,31.5,114.0*,139.7
Cc1c(OCC(=O)N[C@@H](Cc2ccccc2)C(=O)O)ccc2c1oc(=O)c1ccccc12,5.2,17.0,-1.4,-5.6,105.4
O=C(NNC(=S)NC(=O)c1ccc(Br)cc1)c1ccc([N+](=O)[O-])cc1,-7.2,100.2*,12.9,87.4*,103.9
CC1(C)CC(=O)C(C2C3=C(CC(C)(C)CC3=O)Oc3c(Br)cc(Br)cc32)=C(O)C1 (stereo unspecified),-10.1,55.9*,-24.8,9.5,107.9
Oc1c(CN2CCN(c3ccccc3)CC2)cc(Br)c2cccnc12,-4.5,90.5*,-3.4,101.6*,85.3
Cc1cccc(NC(=O)c2nc[nH]c2C(=O)NCCCCNC(=O)c2[nH]cnc2C(=O)Nc2cccc(C)c2)c1,x,x,x,x,102.3
COC(=O)c1cc(CNC(=O)c2ccccc2OCc2c(C)noc2C)ccc1OC,-2.9,-3.6,1.1,-1.2,94.0
O=C(COc1ccccc1)Nc1nnc(-c2ccccc2Cl)o1,-13.7,52.8*,-4.9,55.8,89.8
Oc1c(N=Nc2ccccn2)ccc2ccccc12,41.6,69.1*,-12.9,-2.5,95.3
O=[N+]([O-])c1ccc(Cl)cc1Sc1nc2ccccc2o1,22.5,66.8*,-30.8,53.2,96.9
COc1ccccc1C(C[N+](=O)[O-])c1c(N)n(C)c(=O)n(C)c1=O (stereo unspecified),18.6,-5.3,-14.3,39.4*,121.5
CCN(CC)S(=O)(=O)c1cc(OC)ccc1N=Nc1ccc(O)c2ncccc12,1.2,67.8*,-4.8,85.7*,89.1
O=C(Nc1ccc(C2=NCCN2)cc1)c1ccc(C(=O)Nc2ccc(C3=NCCN3)cc2)c(Cl)c1,-11.3,16.8,-47.9,90.3*,95.8
O=C(NC(=S)Nc1cccc(Cl)c1N1CCOCC1)c1cccs1,-1.5,13.2,-6.3,-1.3,112.4
N#Cc1c(Cl)nsc1NC(=O)c1ccccc1,2.0,22.2,-9.7,106.2*,114.2
CCCCCCCCCn1c2c(c(=N)c3c1CCC3)CCC2,-8.1,21.4,5.1,36.5,109.1
O=[N+]([O-])c1ccc(O)c(/C=N/Nc2ccc(Cl)nn2)c1,4.9,101.6*,-24.7,116.5*,114.6
O=C(Nc1ccc(Cl)c(S(=O)(=O)N2CCOCC2)c1)c1cn2ccccc2n1,-3.5,-1.2,-4.6,4.8,108.2
COc1cc(SC)ccc1C(=O)N1CCCCCC1,-5.9,-15.0,5.0,-12.6,107.7
Cc1ccc(S(=O)(=O)NCc2ccccc2)cc1C(=O)NCCc1ccc(S(N)(=O)=O)cc1,x,x,x,x,89.2
CSc1ncccc1C(=O)OCC(=O)NC1CCC(C)CC1 (stereo unspecified),x,x,x,x,101.6
Cc1nccc(-c2cccc(N/N=C(\C#N)C(=O)c3ccccc3)c2)n1,-32.5,17.7,-14.4,13.6,99.0

# High-throughput results: PubChem BioAssay, several laboratories
